Test results: PubChem BioAssay
Inconclusive results are not listed. Activity calls are given as the source filed them.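 Rule for the calls, unless noted: active = viability at or below 27.92% in each of two runs, the all-compound median minus 4 SD; inconclusive = no clear call, values can overlap the other calls; inactive = the rest.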

Key:
[1] = reducers of endogenous Her2 protein level, primary screen, SKBR3 breast tumor cells, AlphaScreen, ATP viability (AID 461;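 active = Her2 level under about 52% in both replicate screens, with viability over 70% of control, limit read from the data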;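 for Her2 level: lower value means less Her2 protein in the cells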;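 for viability: percent of carrier control wells set as 100% viability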); details: 18-24 h, measured here: SKBR3 viability, ATP luminescence, at 10 µM
[2] = target: Receptor tyrosine-protein kinase erbB-2 (Homo sapiens) (UniProt P04626); assay: as above; details: 18-24 h, at 10 µM, stronger effect = lower value
[3] = SK-BR-3 cell growth inhibitors, pilot screen, 24 h, human (AID 572;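 active = viability at or below 10% of carrier control in both of two separate runs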;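 note: compound exposure lasted between 18 and 24 h rather than exactly 24 h; 100% = carrier-treated control wells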); details: SK-BR-3 viability, CellTiter-Glo luminescence, at 10 µM, stronger effect = lower value
[4] = HUVEC growth inhibition – cell-based, human, primary screen (AID 575;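 active = viability at or below 30% in both replicate assays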;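 note: 100% = median of untreated cell wells with 0.1% DMSO on each plate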); details: HUVEC proliferation, CellTiter-Glo luminescence, 72 h; at 10 µM; stronger effect = lower value
[5] = growth inhibitors of H69AR lung tumor, primary screen, human, duplicate replicates (AID 580;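 active = viability at or under a set limit in both replicates, limit being median viability minus 3 SD, cut at about 48% in these data, passing the limit was not always enough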;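 note: 100% = mean luminescence of untreated wells and 0% = no signal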); details: H69AR lung tumor cells viability, ATP luminescence, 72 h; at 10 µM; stronger effect = lower value
[6] = reversal of MRP1-mediated doxorubicin resistance, pilot screen, H69AR cells, doxorubicin co-treatment (AID 601;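 active = viability loss from added drug above about 55%, and viability with drug at most 40%, in both replicates, limit read from the data, passing the limit was not always enough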); details: CellTiter-Glo, 72 h, at 10 µM; for differential viability (reversal): stronger effect = higher value
[7] = 384-well plate pilot, post-Golgi transport modulator project, inhibition of yeast transport mutant growth (AID 636; in the data active = inhibition above about 31%); details: absorbance 615 nm, about 18 h, stronger effect = higher value
[8] = growth suppression of yeast trafficking mutant, preliminary HTS, modulators of trafficking downstream of Golgi apparatus project, 1536-format plate, OD 615 nm (AID 637; in the data active = inhibition above about 30%); details: yeast transport mutant growth, absorbance 615 nm, 18 h; stronger effect = higher value
[9] = OD615 S. cerevisiae growth inhibition, permissive medium, pilot counter-assay, permissive growth control for S. cerevisiae lifespan shortening project (AID 705;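 active = growth inhibition above 25% in both replicates, a cutoff set 3 SD above the mean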); details: OD615, 24 h, at 10 µM, stronger effect = higher value
[10] = Restrictive medium S. cerevisiae growth inhibition, OD615, pilot screen of yeast lifespan reduction project, restrictive growth control (AID 706;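 active = growth inhibition above a set limit, 3 SD over mean compound inhibition, in both replicates, cut at about 43% in these data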;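 note: modified DeaD lifespan yeast strain shifted to restrictive glucose medium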); details: OD615, 48 h, at 10 µM, stronger effect = higher value
[11] = viability gain of MRP-1-high H69AR cells under doxorubicin, pilot screen, MRP-1 activator project, CellTiter-Glo, duplicate (AID 807;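 active = viability increase at or above a cutoff of the median across tested compounds plus 3 SD, cut at about 8.5% in these data, passing the limit was not always enough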;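 note: compound pretreatment 18-22 h then 72 h combined with doxorubicin; 0% = doxorubicin alone and 100% = vehicle without doxorubicin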); details: H69AR viability with doxorubicin, CellTiter-Glo luminescence; at 10 µM; stronger effect = higher value
[12] = growth suppression of beta-catenin knockout HCT116, pilot screen, human colon tumor cells (AID 823;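 active = cell viability at or below a set limit in both duplicate runs, the limit being the all-compound median minus 4 SD, cut at about 23% in these data, passing the limit was not always enough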;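 note: 0% = wells killed by 20 µM Hyamine and 100% = untreated DMSO cell wells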); details: CellTiter-Glo, 60 h, at 10 µM, stronger effect = lower value
[13] = growth suppression of PTEN-deleted HCT116, pilot screen, cell-based, HCT116 clonal line, CellTiter-Glo (AID 824); details: 60 h, at 10 µM, stronger effect = lower value;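 note: 0% = 20 µM Hyamine control and 100% = vehicle cell control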
[14] = inhibitors of the yeast RAM network, pilot screen, dse1pr::URA3 reporter, 5-FOA selection (AID 869;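 active = inhibition over a set limit, the all-compound mean plus 3 SD, in both replicate runs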;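 note: 0% = DMSO wells with no growth and 100% = 10 µM 1-NA-PP1 with full growth; RAM network block rescues cells from 5-FOA so hits raise OD615 growth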); details: S. cerevisiae dse1pr::URA3 5-FOA growth, OD615, 2 d; at 10 µM; stronger effect = higher value; strain carries analog-sensitive mutant Cbk1 kinase
[15] = RAM signaling pathway blockade in yeast – S. cerevisiae, Pdr1DBD-CYC8 efflux-inhibited sensitized strain, primary screen (AID 1298;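 active = RAM network inhibition above 8.4% in each of two replicates, 3 SD over the compound average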;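 note: 0% = DMSO untreated cells without growth and 100% = 10 µM 1-NA-PP1 full growth; higher means more yeast growth rescued from 5-FOA killing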); details: S. cerevisiae cbk1-as DSE1-URA3 strain, 5-FOA growth OD615, 2 d; at 50 µM; stronger effect = higher value
[16] = H69AR cells + 2 uM doxorubicin, measured here: viability with 2 uM doxorubicin, stronger effect = lower value
[17] = H69AR cells, compound alone cytotoxicity

Receptor tyrosine-protein kinase erbB-2 (Homo sapiens), sequence (P04626 whole entry, looked up): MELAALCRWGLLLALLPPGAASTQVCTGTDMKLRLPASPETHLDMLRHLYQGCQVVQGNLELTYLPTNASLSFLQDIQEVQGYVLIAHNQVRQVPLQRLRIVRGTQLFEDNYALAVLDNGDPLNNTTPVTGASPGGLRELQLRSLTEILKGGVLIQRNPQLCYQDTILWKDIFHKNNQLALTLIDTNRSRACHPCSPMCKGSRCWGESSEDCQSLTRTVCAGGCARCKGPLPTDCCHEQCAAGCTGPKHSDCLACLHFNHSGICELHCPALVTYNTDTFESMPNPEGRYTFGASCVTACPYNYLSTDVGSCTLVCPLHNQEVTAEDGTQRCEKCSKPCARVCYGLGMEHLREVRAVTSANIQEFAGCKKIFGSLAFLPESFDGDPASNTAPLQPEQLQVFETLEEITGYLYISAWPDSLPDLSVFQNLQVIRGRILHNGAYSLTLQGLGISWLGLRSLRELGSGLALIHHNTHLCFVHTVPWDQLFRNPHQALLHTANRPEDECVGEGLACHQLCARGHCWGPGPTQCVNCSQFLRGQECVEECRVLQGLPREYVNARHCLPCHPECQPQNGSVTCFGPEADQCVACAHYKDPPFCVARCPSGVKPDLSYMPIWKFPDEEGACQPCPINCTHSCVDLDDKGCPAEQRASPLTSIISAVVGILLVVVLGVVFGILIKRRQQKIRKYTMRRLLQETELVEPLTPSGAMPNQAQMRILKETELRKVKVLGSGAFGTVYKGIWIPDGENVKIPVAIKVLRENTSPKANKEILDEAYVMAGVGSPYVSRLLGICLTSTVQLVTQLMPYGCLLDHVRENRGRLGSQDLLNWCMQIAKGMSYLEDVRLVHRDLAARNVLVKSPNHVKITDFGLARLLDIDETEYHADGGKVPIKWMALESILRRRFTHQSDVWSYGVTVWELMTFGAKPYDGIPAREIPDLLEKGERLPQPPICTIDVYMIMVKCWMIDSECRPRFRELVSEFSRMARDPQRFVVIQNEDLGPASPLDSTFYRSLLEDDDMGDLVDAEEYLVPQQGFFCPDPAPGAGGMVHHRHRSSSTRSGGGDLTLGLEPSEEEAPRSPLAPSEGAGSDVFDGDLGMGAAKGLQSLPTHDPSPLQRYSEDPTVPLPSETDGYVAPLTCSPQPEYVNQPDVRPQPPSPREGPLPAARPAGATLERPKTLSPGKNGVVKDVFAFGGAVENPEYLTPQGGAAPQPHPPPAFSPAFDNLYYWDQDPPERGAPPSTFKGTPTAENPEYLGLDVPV

Row | SMILES | viability [1] [%] | Her2 level [2] | viability [3] | viability [4] | viability [5] | differential viability (reversal) ([6]; H69AR cells + 2 uM doxorubicin) | viability [6, 16] [%] | viability [6, 17] [%] | inhibition [7] | inhibition [8] | growth inhibition [9] | growth inhibition [10] | viability increase [11] | viability [12] | viability [13] | inhibition [14] | RAM network inhibition [15]
1 | CCOC(=O)c1ccc(N2Cc3cc(C)c(C)cc3C2)cc1O | 95.5 | 95.5% (inactive) | 95.5% (inactive) | 108% (inactive) | 97.3% (inactive) | 4.4% (inactive) | 92.9 | 97.3 | 4.27% (inactive) | 10.3% (inactive) | -10.9% (inactive) | -7.42% (inactive) | 2.66% (inactive) | 107% (inactive) | 93.8% (inactive) | 0.285% (inactive) | 1.88% (inactive)
2 | Cc1nc2ccccc2c2oc(C(=O)N3CCN(C(=O)c4ccco4)CC3)cc12 | 79 | 95.5% (inactive) | 79% (inactive) | 87.4% (inactive) | 83.1% (inactive) | -0.275% (inactive) | 83.4 | 83.1 | -2.69% (inactive) | 1.67% (inactive) | -6.06% (inactive) | 2.71% (inactive) | -5.18% (inactive) | 101% (inactive) | 107% (inactive) | 0.195% (inactive) | 2.11% (inactive)
3 | CNC(=O)CN(c1ccc(C(C)C)cc1)S(C)(=O)=O | 94 | 108% (inactive) | 94% (inactive) | 95.6% (inactive) | 86.3% (inactive) | 0.39% (inactive) | 85.9 | 86.3 | -3.25% (inactive) | -4% (inactive) | -10.4% (inactive) | -21.6% (inactive) | 0.08% (inactive) | 95% (inactive) | 96.1% (inactive) | 1.04% (inactive) | 2.63% (inactive)
4 | CCOCCCNC(=O)Cn1ncc2c(=O)oc3ccccc3c21 | 95 | 98% (inactive) | 95% (inactive) | 81.5% (inactive) | 90.5% (inactive) | -3.42% (inactive) | 93.9 | 90.5 | 1.79% (inactive) | -2.83% (inactive) | 7.44% (inactive) | 15.2% (inactive) | -0.6% (inactive) | 101% (inactive) | 94.3% (inactive) | -0.73% (inactive) | 1.15% (inactive)
5 | COCCNC(=O)c1ccc(CS(=O)(=O)c2c(Cl)cccc2Cl)o1 | 84.5 | 116% (inactive) | 84.5% (inactive) | 84% (inactive) | 98.9% (inactive) | 4.06% (inactive) | 94.8 | 98.9 | -3.47% (inactive) | -4.83% (inactive) | -17.4% (inactive) | -11.8% (inactive) | -1.73% (inactive) | 103% (inactive) | 93% (inactive) | 1.32% (inactive) | 1.21% (inactive)
6 | Cc1ccc(C)c(S(=O)(=O)n2cnc3ccccc32)c1 | 96.5 | 87.5% (inactive) | 96.5% (inactive) | 109% (inactive) | 99% (inactive) | 7.94% (inactive) | 91.1 | 99 | -0.13% (inactive) | 30.2% (active) | -18% (inactive) | -20.2% (inactive) | 0.98% (inactive) | 95.2% (inactive) | 97.6% (inactive) | 2.08% (inactive) | 2.15% (inactive)
7 | Nc1cccc2c1C(=O)N(c1ccccc1)C2=O | 95 | 97% (inactive) | 95% (inactive) | 91.4% (inactive) | 98.8% (inactive) | 14.7% (inactive) | 84.1 | 98.8 | -3.87% (inactive) | -1.48% (inactive) | -10.6% (inactive) | -8.73% (inactive) | -2.17% (inactive) | 106% (inactive) | 95.2% (inactive) | 1.5% (inactive) | 0.47% (inactive)
8 | O=C(NCCN1C(=O)C2C3C=CC(C3)C2C1=O)N1CCCCC1 (stereo not drawn) | 122 | 112% (inactive) | 122% (inactive) | 100% (inactive) | 103% (inactive) | 6.97% (inactive) | 96.5 | 103 | 4.93% (inactive) | -4.83% (inactive) | -11.7% (inactive) | 0.245% (inactive) | -0.67% (inactive) | 102% (inactive) | 95.1% (inactive) | 2.13% (inactive) | 3.08% (inactive)
9 | Cc1nnc(NC(=O)CSc2nc3c(c(=O)n2C)SC(C)C3)s1 (stereo not drawn) | 89 | 80% (inactive) | 89% (inactive) | 79.4% (inactive) | 84.8% (inactive) | 4.81% (inactive) | 80 | 84.8 | -6.27% (inactive) | 4.17% (inactive) | -11.1% (inactive) | -18.2% (inactive) | 0.31% (inactive) | 104% (inactive) | 99.6% (inactive) | 2.09% (inactive) | 9.95% (inactive)
10 | O=C(NC1CCCC1)C1CCCN(S(=O)(=O)c2cccc3cccnc23)C1 (stereo not drawn) | 102 | 116% (inactive) | 102% (inactive) | 115% (inactive) | 98.8% (inactive) | 3.92% (inactive) | 94.8 | 98.8 | -5.07% (inactive) | 4.33% (inactive) | -9.46% (inactive) | 1.54% (inactive) | -1.04% (inactive) | 100% (inactive) | 99.3% (inactive) | 0.7% (inactive) | 5.53% (inactive)
11 | Cc1ccc(-n2c3c(cc(C(=O)NC4CCSC4=O)c2=O)C(=O)CC(C)(C)C3)cc1 (stereo not drawn) | 101 | 99.5% (inactive) | 101% (inactive) | 85.4% (inactive) | 85.3% (inactive) | 14.6% (inactive) | 70.7 | 85.3 | -1.69% (inactive) | -0.67% (inactive) | -1.71% (inactive) | -9.19% (inactive) | -2.78% (inactive) | 99.1% (inactive) | 101% (inactive) | 2.32% (inactive) | 4.09% (inactive)
12 | Cc1ccc(OCC(O)CN2C(=O)NC(C)(C)C2=O)cc1C (stereo not drawn) | 105 | 94.5% (inactive) | 105% (inactive) | 88% (inactive) | 102% (inactive) | 15.8% (inactive) | 86.4 | 102 | -5.73% (inactive) | 5.08% (inactive) | -11.3% (inactive) | -19.3% (inactive) | -0.62% (inactive) | 105% (inactive) | 94% (inactive) | 0.65% (inactive) | 4.18% (inactive)
13 | Cc1ccc2[nH]c(=O)c3cc(C(=O)NCCN4CCN(C)CC4)sc3c2c1 | 96 | 91.5% (inactive) | 96% (inactive) | 97.1% (inactive) | 87.3% (inactive) | 9.29% (inactive) | 78 | 87.3 | -1.03% (inactive) | 6% (inactive) | -9.77% (inactive) | 1.5% (inactive) | -3.64% (inactive) | 74.5% (inactive) | 81.8% (inactive) | 1% (inactive) | -1.95% (inactive)
14 | O=C(Nc1nc(-c2ccccn2)cs1)C1CC1 | 93.5 | 97.5% (inactive) | 93.5% (inactive) | 96.1% (inactive) | 82% (inactive) | -19.5% (inactive) | 101 | 82 | 1.07% (inactive) | -3.17% (inactive) | 0.675% (inactive) | 1.15% (inactive) | 0.73% (inactive) | 67.3% (inactive) | 70.5% (inactive) | 0.575% (inactive) | 0.89% (inactive)
15 | CCCCC(=O)NCCc1cc2c(C)ccc(C)c2[nH]c1=O | 101 | 95% (inactive) | 101% (inactive) | 119% (inactive) | 85.1% (inactive) | 1.76% (inactive) | 83.4 | 85.1 | -5.07% (inactive) | 1.67% (inactive) | -2.27% (inactive) | -13.3% (inactive) | 0.28% (inactive) | 109% (inactive) | 106% (inactive) | 1.61% (inactive) | 0.32% (inactive)
16 | CC(C)(O)C#Cc1ccc(C(=O)N2CCN(C(=O)c3ccco3)CC2)cc1 | 102 | 88% (inactive) | 102% (inactive) | 108% (inactive) | 96.9% (inactive) | 8.95% (inactive) | 87.9 | 96.9 | -3.87% (inactive) | 2.74% (inactive) | -17.3% (inactive) | -11.2% (inactive) | -0.62% (inactive) | 92.4% (inactive) | 99.8% (inactive) | 0.66% (inactive) | 2.19% (inactive)
17 | O=C(Nc1cccc(F)c1)C1C2C=CC3(CN(CCCN4CCOCC4)C(=O)C13)O2 (stereo not drawn) | 96 | 104% (inactive) | 96% (inactive) | 89.4% (inactive) | 103% (inactive) | 20.3% (inactive) | 83.1 | 103 | -2.27% (inactive) | -3.11% (inactive) | 1.12% (inactive) | 1.81% (inactive) | 0.8% (inactive) | 106% (inactive) | 106% (inactive) | 0.595% (inactive) | 2.03% (inactive)
18 | CN1CCN(CC(=O)N2c3ccccc3C(C)(c3ccccc3)CC2(C)C)CC1 (stereo not drawn) | 87 | 103% (inactive) | 87% (inactive) | 78.8% (inactive) | 65.8% (inactive) | -31.3% (inactive) | 97.1 | 65.8 | -0.38% (inactive) | 2% (inactive) | -9.57% (inactive) | -2.67% (inactive) | -6.54% (inactive) | 49.1% (inactive) | 50.7% (inactive) | 0.685% (inactive) | 1.99% (inactive)
19 | O=C(O)C1CC(=O)N(CCOc2ccccc2)C1 (stereo not drawn) | 105 | 126% (inactive) | 105% (inactive) | 111% (inactive) | 93.9% (inactive) | -3.07% (inactive) | 97 | 93.9 | -3.51% (inactive) | -2.62% (inactive) | 2.4% (inactive) | 3.82% (inactive) | 0.57% (inactive) | 102% (inactive) | 100% (inactive) | 0.69% (inactive) | 1.17% (inactive)
